Six1-Eya2 inh: qHTS Assay for Inhibitors of the Six1/Eya2 Interaction; AID 651725, 2012; Homeobox protein SIX1 (Homo sapiens) + Protein phosphatase EYA2 (Homo sapiens), …; activity change, % (test concentration not listed); 360,000 tested, 0.56% active; AlphaScreen GST-Six1/His-Eya2 binding, biochemical; hits give low values; in the data active = activity change below about -65%; inconclusive = mostly about -30% to -63%
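GST-Six1 + His-Eya2 (5X stock: 250/500 nM); Tris pH 8.0, 300 mM NaCl, 0.05% BSA, 0.02% Tween 20; GSH donor/Ni acceptor beads; 1 h 37 °C dark; AlphaScreen readout.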
GALK inhibitor: qHTS Assay for Inhibitors of Human Galactokinase (GALK) | Potency, µM (series often up to 57.5 µM), hits mostly inhibitors | 270,000 tested, 0.007% active | P51570 | Purified GALK, Kinase-Glo residual ATP luminescence
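ATP-depletion format; final 35 uM ATP, 100 uM D-galactose, 5 nM enzyme; pH 8.0 HEPES/Mg2+ buffer; 60 min RT; luminescence read 10 min after detection reagent.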
TrxR1 inh: qHTS Assay for Inhibitors of Mammalian Selenoprotein Thioredoxin Reductase 1 (TrxR1): qHTS. AID 588453, 2011. 390,000 tested, 1% active. Potency, µM (doses to about 114 µM), hits mostly inhibitors. recombinant rTrxR1, NADPH fluorescence consumption, selenite substrate. Thioredoxin reductase 1, cytoplasmic (Rattus norvegicus), O89049; note: nearly all actives have a fitted effect of over 65% in size
Target sequence (O89049 whole entry, looked up): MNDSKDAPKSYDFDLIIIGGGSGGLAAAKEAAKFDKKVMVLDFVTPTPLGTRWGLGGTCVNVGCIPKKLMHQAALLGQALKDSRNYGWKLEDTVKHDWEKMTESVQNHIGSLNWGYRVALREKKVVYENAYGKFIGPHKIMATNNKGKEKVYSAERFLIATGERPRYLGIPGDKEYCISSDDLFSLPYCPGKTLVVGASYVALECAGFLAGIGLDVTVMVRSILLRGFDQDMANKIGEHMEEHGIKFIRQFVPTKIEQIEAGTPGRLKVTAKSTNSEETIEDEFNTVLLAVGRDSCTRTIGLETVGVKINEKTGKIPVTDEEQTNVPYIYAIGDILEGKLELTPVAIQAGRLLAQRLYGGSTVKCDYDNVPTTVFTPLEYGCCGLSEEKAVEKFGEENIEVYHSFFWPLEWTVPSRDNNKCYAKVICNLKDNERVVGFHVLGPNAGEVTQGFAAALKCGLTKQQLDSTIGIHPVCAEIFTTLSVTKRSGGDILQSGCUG
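Rat TrxR1 (90 nM in the dispensed reagent) was pre-reduced with 400 uM NADPH for 5 min at room temperature, then incubated with compound for 15 min. After 400 uM selenite was added, NADPH fluorescence (Ex 340/Em 450 nm) was followed for 8 min.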
Eya2 phos inh: qHTS Assay for Inhibitors of the Phosphatase Activity of Eya2; recombinant Eya2, OMFP fluorescence dephosphorylation (OMFP is methylfluorescein phosphate); 330,000 tested, 0.006% active; Protein phosphatase EYA2 (Homo sapiens), O00167; Potency, µM (highest dose often 76.9 µM), usual class: inhibitors
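Eya2 protein (added as 0.2 uM solution) was preincubated with compound for 10 min at ambient temperature in 50 mM HEPES pH 7.5, 50 mM NaCl, 5 uM MgCl2, 0.05% BSA, 1 mM DTT. OMFP (added at 50 uM) then reacted 10 min; fluorescence read at 485/525 nm.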
CtBP-E1A inh: qHTS Assay for Inhibitors of the CtBP/E1A Interaction. AlphaScreen GST-E1A/His-CtBP binding, 1536-well; hits give low values. activity change, % (no concentration beside the values). 340,000 tested, 0.49% active; in the data active = activity change below about -65%; inconclusive = mostly about -30% to -63%
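Protein mix (5X: 125 nM each GST-E1A, His-CtBP) was incubated with pinned compound 2 h at 37 deg C in dark, in 50 mM Tris pH 8.0 buffer with 300 mM NaCl. Glutathione donor and nickel acceptor beads followed; AlphaScreen signal read after 1 h.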
TrxR1 substrate: qHTS Assay for Substrates of Mammalian Selenoprotein Thioredoxin Reductase 1 (TrxR1): qHTS. Potency, µM (doses to about 114 µM). Thioredoxin reductase 1, cytoplasmic (Rattus norvegicus), O89049. 390,000 tested, 0.01% active. AID 588456, 2011. purified TrxR1 substrate turnover, NADPH consumption readout; note: nearly all actives have a fitted effect of over 50% in size
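Rat TrxR1, dispensed at 90 nM, was prereduced with 400 uM NADPH (final) for 5 min at ~22 deg C, then incubated with compound 15 min before 400 uM selenite. A first-read NADPH fluorescence drop versus no-compound background flagged substrates.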
Hits are given with their value; [ ] = remark or other dose. Most compounds without a hit are left out; they make up all but 1.5% or so of the library. Unless noted, calls come from the whole dose curve; as a rule, active = well fitted curve in the direction sought with a large enough effect; inconclusive = small, poorly fitted or top-dose-only effect, or another doubt; inactive = no such curve, though single readings can be large; an effect the other way counts as inactive or inconclusive.

For O=C1N=C(N2CCOCC2)S/C1=C/c1ccc(-c2ccccc2Cl)o1 the results were Six1-Eya2 inh inactive, GALK inhibitor inactive, TrxR1 inh inactive, Eya2 phos inh inactive, CtBP-E1A inh inactive and TrxR1 substrate inactive.
Screening O=C(Nc1ccccc1)NN(C(=O)CCl)c1ccccc1 returned Six1-Eya2 inh inactive, GALK inhibitor inactive, TrxR1 inh 7.94µM, Eya2 phos inh inactive, CtBP-E1A inh inactive and TrxR1 substrate inactive.
For Clc1ccc(CN2CCC(CNc3ncnc4onc(-c5ccc(Cl)cc5)c34)CC2)cc1 the results were TrxR1 inh inactive and TrxR1 substrate inactive.
Screening O=C(O)c1ccccc1-c1ccc(/C=c2\sc3nc4cc(Br)cnc4n3c2=O)o1 returned Six1-Eya2 inh -81, GALK inhibitor inactive, TrxR1 inh inconclusive, Eya2 phos inh inactive, CtBP-E1A inh inconclusive and TrxR1 substrate inactive.
Screening CC1CCN(C(=O)COC(=O)/C=C/c2ccc(Br)o2)CC1 returned Six1-Eya2 inh inactive, TrxR1 inh 25µM, Eya2 phos inh inactive, CtBP-E1A inh inactive and TrxR1 substrate inactive.
`COC(=O)c1ccccc1NC(=O)Cn1nc(C(F)(F)F)c2c1CCCC2` gave TrxR1 inh inactive and TrxR1 substrate inactive.
COCc1[nH]c(=S)c(C#N)cc1C(=O)OC was read as Six1-Eya2 inh inactive, GALK inhibitor inactive, TrxR1 inh 14.1µM, Eya2 phos inh inactive, CtBP-E1A inh inactive and TrxR1 substrate inactive.
For O=C(CSc1nc(-c2ccccc2)nc2c1CCCC2)c1ccc(F)cc1 the results were TrxR1 inh inactive and TrxR1 substrate inactive.
Screening COc1ccccc1NC(=O)CCCC(=O)OCC(=O)c1ccc(F)cc1 returned Six1-Eya2 inh inactive, GALK inhibitor inactive, TrxR1 inh inactive, Eya2 phos inh inactive, CtBP-E1A inh inactive and TrxR1 substrate inactive.
For Cc1ccc(-c2nc3ccccn3c2Nc2ccccc2)o1 the results were Six1-Eya2 inh inconclusive, GALK inhibitor inactive, TrxR1 inh inactive, Eya2 phos inh inactive, CtBP-E1A inh inactive and TrxR1 substrate inactive.
Cc1cc(OCC(=O)Nn2cnnc2)c(C)cc1Br was read as Six1-Eya2 inh inactive, GALK inhibitor inactive, TrxR1 inh 14µM, Eya2 phos inh inactive, CtBP-E1A inh inactive and TrxR1 substrate inactive.
O=C(Nc1nc(-c2ccccn2)cs1)c1cccc(-n2cnnn2)c1 was read as Six1-Eya2 inh -92, GALK inhibitor inactive, TrxR1 inh inactive, Eya2 phos inh inactive and TrxR1 substrate inactive.
Screening COc1ccc(/C=C/C(=O)O/N=C(\N)c2ccccn2)cc1OC returned Six1-Eya2 inh inactive, TrxR1 inh inactive, Eya2 phos inh inactive, CtBP-E1A inh -73 and TrxR1 substrate inactive.
`N#Cc1c(N)nc(SCc2ccccc2)c(C#N)c1-c1ccco1` gave Six1-Eya2 inh inactive, GALK inhibitor inactive, TrxR1 inh inconclusive, Eya2 phos inh inactive, CtBP-E1A inh inactive and TrxR1 substrate inactive.
Cc1nc(-c2cnn(-c3ccccc3)c2)c2cc(C)oc2n1 was read as Six1-Eya2 inh -87, GALK inhibitor inactive, TrxR1 inh inactive, Eya2 phos inh inactive, CtBP-E1A inh -88 and TrxR1 substrate inactive.
`O=C(CCl)N1c2ccccc2Oc2ccc3ccccc3c21` gave Six1-Eya2 inh inactive, TrxR1 inh 2.51µM, CtBP-E1A inh inconclusive and TrxR1 substrate inactive.
`O=C(NC1CCCCC1)c1cnn2c(C(F)(F)F)cc(-c3ccco3)nc12` gave Six1-Eya2 inh inactive, GALK inhibitor inactive, TrxR1 inh 3.55µM, Eya2 phos inh inactive, CtBP-E1A inh inactive and TrxR1 substrate inactive.
Screening CCN1CCc2c(sc(NC(=O)c3ccc(S(=O)(=O)N4CCCC(C)C4)cc3)c2C(=O)OC)C1 (stereo not given) returned TrxR1 inh inactive and TrxR1 substrate inactive.
Screening O=C(COC(=O)c1ccc([N+](=O)[O-])o1)Nc1ccc(N2CCOCC2)cc1 returned Six1-Eya2 inh inactive, TrxR1 inh inconclusive, Eya2 phos inh inactive, CtBP-E1A inh inactive and TrxR1 substrate inactive.
For O=S(=O)(c1cccc(C(F)(F)F)c1)N1CCC(Oc2ccc(-n3cnnn3)cc2)CC1 the results were TrxR1 inh inactive and TrxR1 substrate inactive.
For Cc1noc2ncnc(N3CCCC(C(=O)Nc4cccc(C(F)(F)F)c4)C3)c12 (stereo not given) the results were TrxR1 inh inactive and TrxR1 substrate inactive.
For O=C1CC(Sc2nnnn2-c2ccccc2)C(=O)N1c1cccc(Cl)c1 (stereo not given) the results were Six1-Eya2 inh inactive, GALK inhibitor inactive, TrxR1 inh 31.6µM, Eya2 phos inh inactive, CtBP-E1A inh inactive and TrxR1 substrate inactive.
Screening CCOC(=O)C(NC(=O)c1cccnc1)(Nc1cccc(C)n1)C(F)(F)F (stereo not given) returned Six1-Eya2 inh inactive, GALK inhibitor inactive, TrxR1 inh inactive, Eya2 phos inh inactive, CtBP-E1A inh inactive and TrxR1 substrate inactive.
For CCC(Nc1ccc(-c2nc(-c3cccnc3)no2)cc1[N+](=O)[O-])c1ccccc1 (stereo not given) the results were TrxR1 inh inactive and TrxR1 substrate inactive.
COc1ccc(N2CCN(C(=O)c3ccc(C)c(NC(=O)c4nsc5ccccc45)c3)CC2)cc1 was read as TrxR1 inh inactive and TrxR1 substrate inactive.
For COc1cc(C2c3c(n[nH]c3C)C(=O)N2c2ccc(C)cc2)ccc1O (stereo not given) the results were Six1-Eya2 inh inactive, GALK inhibitor inactive, TrxR1 inh 31.6µM, Eya2 phos inh inactive, CtBP-E1A inh inactive and TrxR1 substrate inactive.
Screening Cc1nn(C)c2c1c(C(F)(F)F)cc(=O)n2C(C)C(=O)NCCc1ccccc1 (stereo not given) returned TrxR1 inh inactive and TrxR1 substrate inactive.
O=C(NCS(=O)(=O)c1ccccc1)c1ccccc1 was read as Six1-Eya2 inh inactive, GALK inhibitor inactive, TrxR1 inh 44.7µM, Eya2 phos inh inactive, CtBP-E1A inh inactive and TrxR1 substrate inactive.
Screening CC(=O)c1ccc(N2CCN(C(=O)C3CCN(S(=O)(=O)c4ccc(Br)s4)CC3)CC2)cc1 returned TrxR1 inh inactive and TrxR1 substrate inactive.
`O=C(CSCc1ccccc1Cl)N1CCN(c2ccc(Cl)cc2)CC1` gave TrxR1 inh inactive and TrxR1 substrate inactive.

Assay outcomes deposited in PubChem BioAssay by National Center for Advancing Translational Sciences (NCATS).
